# In PubChem BioAssay:
# Values joined by “and” are separate entries in the source; they are usually repeats but may differ in a detail not shown here. Identical values can stand only once.
# Assay: calcein-AM signal in unstimulated myeloma cells – cell-based, calcein-AM fluorescence, 48 h, PK04 Diversity Set, profiling panel (AID 1166);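 note: cells grown under basal conditions without added stimulus; test concentration not given here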
# Conditions: RPMI8226 myeloma viability, higher = more signal
row,Compound,z-score
1,CC(=O)OC[C@H]1O[C@H](C#CC(C)(C)C)C=C[C@@H]1OC(C)=O,-1.73
2,COc1ccc(O[C@H]2C=C[C@@H](c3ccccc3)O[C@@H]2COC(=O)CCC(C)=NO[C@H](C)c2cn([C@H](CO)Cc3ccccc3)nn2)cc1,-2.54 and -1.69
3,CCCC[C@@H]1CN2[C@H](c3ccc(Br)cc3)[C@@H](C)CC[C@H]2C(=O)O1,0.969 and 0.24
4,CC(CO)N1C(=O)[C@@H]2C3C(=O)OCCC=C[C@H]3OC23C=CCN(C(C)(C)C)C(=O)[C@@H]13 (stereo not given in full),-0.0799 and 0.143
5,C=CCN(C(=O)C1N(CCOCCO)C(=O)C2C(C(=O)O)C3C=CC21O3)C(C)(C)C (stereo not given),-0.114 and 0.817
6,C[C@@H](ON=C1[C@H]2CCn3c(=O)n(-c4ccccc4)c(=O)n3[C@H]2[C@H](O)[C@@H]2O[C@H]12)c1cn([C@H](CO)Cc2ccccc2)nn1,-0.259
7,CO[C@H]1COC(=O)CC=C[C@H](C)[C@H](OC)COC(=O)[C@@H](C)COC(=O)CC=C[C@@H]1C,-0.409 and 0.728
8,COC(=O)[C@H](C)NC(=O)CCC1CC(OC(=O)NCCc2ccc(F)cc2)CC2(CCCC(COC(=O)NCCCN3CCCC3=O)O2)O1 (stereo not given in full),-1.78
9,CCOC(=O)[C@@H]1CC2O[C@]23C[C@@H]1C(=O)N1CCC[C@@H]1[C@H]3O[Si](C)(C)C(C)(C)C (stereo not given in full),-0.55 and -0.467
10,C[C@@H]1CC[C@H]2C(=O)O[C@H](CN=[N+]=[N-])CN2[C@H]1c1ccc(Br)cc1,-3.07 and 0.163
11,O=c1n(-c2ccccc2)c(=O)n2n1CC[C@@H]1C(=NOC[C@@H](O)COCc3ccco3)[C@H]3O[C@H]3[C@@H](O)[C@@H]12,-0.246 and -0.624
12,C=C(C)C(=O)OC[C@@H]1CN2[C@@H](CC[C@@H](C)[C@@H]2c2ccc(Br)cc2)C(=O)O1,0.427
13,CCCNC(=O)OC[C@H]1O[C@H](CCON=C(C)CCC(=O)OC[C@H]2O[C@H](C#Cc3ccccc3)C=C[C@@H]2Oc2ccc(C)cc2)C=C[C@@H]1Oc1ccc(OC)cc1,0.0363
14,C=C[C@@H](OC)[C@H](O)c1ccc(O)c(F)c1,0.296 and 1.08
15,COCn1c2ccccc2c2nnc(C(C)=O)nc21,-2.16 and -1.74
16,CC[C@@H]1C(Sc2ccccc2)C(C(=O)O)[C@H](c2ccc(C)cc2)N1S(=O)(=O)c1ccc(C)cc1 (stereo not given in full),-0.528 and -0.148
17,C=CCN(C(=O)C(c1cccs1)N(C(=O)/C=C\C(=O)O)c1c(Cl)cccc1CO)c1ccc(OC)cc1 (stereo not given),0.844 and 0.57
18,CO[C@@H]1COC(=O)[C@H](Cc2ccccc2)NC(=O)CC=C[C@@H](C)[C@H](OC)COC(=O)[C@@H](C)NC(=O)CC=C[C@H]1C,0.173 and 1.12
19,CCOC(=O)[C@@H]1CC=C2CC1C(=O)N1CCC[C@@H]1[C@H]2O[Si](C)(C)C(C)(C)C (stereo not given in full),-1.71 and -2.37
20,C[C@@H](c1ccccc1)N1C(=O)[C@H]2[C@H]3[C@H](O)[C@H](O)CC(=O)[C@@H]3CC[C@H]2C1=O,-1.17

row,Compound,z-score
1,C[C@@H]1CC[C@H]2C(=O)NC[C@@H](O)CN2[C@H]1c1ccc(Br)cc1,-0.239 and -0.0289
2,CC(C)[Si]1(C(C)C)OCc2cc(CCCc3cc4c(c(CCc5ccccc5)n3)[Si](C(C)C)(C(C)C)OC4)nc(CCc3ccccc3)c21,-1.09 and -0.322
3,Cc1cc2c(nc1C)CCCN2CC(C)ON=C[C@@H](C)[C@H](OCc1ccccc1)C(C)C (stereo not given in full),-0.583
4,C=CCN(C(=O)C(c1cccs1)N(C(=O)/C=C\C(=O)O)c1ccc(CCO)cc1)C(C)(C)C (stereo not given),0.3 and 0.317
5,C=C[C@@H](OC)[C@H](O)c1ccc(OCCO)cc1,-0.486 and 0.64
6,C=CCN(C(=O)C(c1cccs1)N(CCOCCO)C(=O)/C=C\C(=O)O)c1ccc(OC)cc1 (stereo not given),0.566 and 0.95
7,C=C[C@@H](C)[C@H](O)c1ccc(O)c2ccccc12,-0.808 and -0.695
8,C[C@@H]1CN2[C@@H](CC[C@@H](C)[C@@H]2c2ccc(Br)cc2)C(=O)O1,-0.0928 and 0.767
9,C=CCN(C(=O)C1N(c2ccc(CCO)cc2)C(=O)C2C(C(=O)O)C3C=CC21O3)c1ccc(OC)cc1 (stereo not given),-0.0159 and 0.492
10,C=C[C@H](C)[C@@H](O)c1ccc(OCCO)cc1,-0.528 and 0.864
11,C=CCN(C(=O)C(c1cccs1)N(CCOCCO)C(=O)/C=C\C(=O)O)C(C)(C)C (stereo not given),0.116 and 0.954
12,COC(=O)C1=C(C)N(Cc2ccccc2)[C@]23O[C@](C(=O)OC)(C(=O)N2[C@@H]1c1ccccc1)[C@@H](c1ccccc1)[C@@H]3C(=O)c1ccccc1,-0.0139 and 0.294
13,C=CCN(CCCC)C(=O)C1N(C(C)(C)CO)C(=O)C2C(C(=O)O)C3C=CC21O3 (stereo not given),-0.539 and 0.144
14,Cc1ccc(S(=O)(=O)N[C@H]2COC(=O)[C@@H](C)COC(=O)[C@H](C)NC(=O)CC=C[C@H]2C)cc1,0.0608
15,Cc1ccc(S(=O)(=O)OC[C@@H]2CN3[C@@H](CC[C@@H](C)[C@@H]3c3ccc(Br)cc3)C(=O)O2)cc1,-0.341 and -0.294
16,COC(=O)C1=C(C)N(Cc2ccccc2)C2=C(C(=O)c3ccccc3)[C@H](c3ccccc3)[C@@](O)(C(=O)OC)C(=O)N2[C@@H]1c1ccccc1,-1.15 and 0.0491
17,C=CCN(Cc1ccccc1)C(=O)C(c1cccs1)N(C(=O)/C=C\C(=O)O)c1ccc(CCO)cc1 (stereo not given),0.586 and 0.894
18,CCOC(=O)[C@H](Cc1ccccc1)NC(=O)CCC1CC(OC(=O)NCc2cccc3ccccc23)CC2(CCCC(COC(=O)NCCCN3CCCC3=O)O2)O1 (stereo not given in full),-0.178
19,COC(=O)c1c2oc(c1C(=O)OC)C(=O)N[C@@H](Cc1ccccc1)Cn1cc(nn1)C1(CCCCC1)NC(=O)N[C@H](CO)CC2,1.51 and -1.13
20,C=CCN(CCCCC)C(=O)C1N(c2ccc(CCO)cc2)C(=O)C2C(C(=O)O)C3C=CC21O3 (stereo not given),-0.322 and -1.02
